Experimental data as given in PubChem BioAssay (NCATS).
Results filed as inconclusive are left out. Activity calls are given as the source filed them. The call rests on the fitted dose curve; in most records, active means well fitted cell-killing curve with a large enough effect; inconclusive means small, poorly fitted or top-dose-only effect, or effect the other way; inactive means flat fitted curve, though single readings scatter.

Key:
Assay in all cases: Primary qHTS to identify gynecologic anti-cancer compounds using libraries of approved drugs and bioactive compounds (AID 1345084); further: nearly all actives have a fitted effect of over 55% in size
C33A = conditions: Gynecologic cancer cell panel viability, ATPlite luminescence, 48 h; series mostly up to 57.5 µM
Outline: (§1)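 48 h compound exposure at 37 C, 5% CO2; five-point qHTS. ATPlite luminescence readout of cell ATP.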

CAOV3 = conditions: Gynecologic cancer cell panel viability, ATPlite luminescence, 48 h; series mostly up to 57.5 µM
Outline: as §1

CASKI = conditions: Gynecologic cancer cell panel viability, ATPlite luminescence, 48 h; series mostly up to 57.5 µM
Outline: as §1

Es-2 = conditions: Gynecologic cancer cell panel viability, ATPlite luminescence, 48 h; series mostly up to 57.5 µM
Outline: as §1

HeLa = conditions: Gynecologic cancer cell panel viability, ATPlite luminescence, 48 h; series mostly up to 57.5 µM
Outline: as §1

Hek293T = conditions: Gynecologic cancer cell panel viability, ATPlite luminescence, 48 h, control line for the selectivity index; series mostly up to 57.5 µM
Outline: as §1

JEG-3 = conditions: Gynecologic cancer cell panel viability, ATPlite luminescence, 48 h; series mostly up to 57.5 µM
Outline: as §1

OV90 = conditions: Gynecologic cancer cell panel viability, ATPlite luminescence, 48 h; series mostly up to 57.5 µM
Outline: as §1

PA-1 = conditions: Gynecologic cancer cell panel viability, ATPlite luminescence, 48 h; series mostly up to 57.5 µM
Outline: as §1

SKOV3 = conditions: Gynecologic cancer cell panel viability, ATPlite luminescence, 48 h; series mostly up to 57.5 µM
Outline: as §1

Tov-21-G = conditions: Gynecologic cancer cell panel viability, ATPlite luminescence, 48 h; series mostly up to 57.5 µM
Outline: as §1

Tov112D = conditions: Gynecologic cancer cell panel viability, ATPlite luminescence, 48 h; series mostly up to 57.5 µM
Outline: as §1
On the % scale 0 is the no-effect control and ±100 the full control effect.

CCCC(=O)C1CCN(c2ncnc3c2CN(C(=O)c2ccc(-c4ccccc4)cc2)CC3)CC1
inactive: Potency (C33A) | Potency (CAOV3) | Potency (CASKI) | Potency (Es-2) | Potency (HeLa) | Potency (Hek293T) | Potency (JEG-3) | Potency (OV90) | Potency (PA-1) | Potency (SKOV3) | Potency (Tov-21-G) | Potency (Tov112D)

O=C(OC[C@H]1O[C@H](O[C@]2(CO)O[C@H](CO)[C@@H](O)[C@@H]2O)[C@H](O)[C@@H](O)[C@@H]1O)c1ccccc1
inactive: Potency (C33A) | Potency (CAOV3) | Potency (CASKI) | Potency (Es-2) | Potency (HeLa) | Potency (Hek293T) | Potency (JEG-3) | Potency (OV90) | Potency (PA-1) | Potency (SKOV3) | Potency (Tov-21-G) | Potency (Tov112D)

CC1OC(OCC2OC(OC3CCC4(C)C(CCC5(C)C4CC=C4C6CC(C)(C)CCC6(C(=O)OC6OC(CO)C(O)C(O)C6O)CCC45C)C3(C)CO)C(O)C(O)C2O)C(O)C(O)C1O (stereo unspecified)
inactive: activity change, negative = cytotoxicity (C33A) 10.1% [at 11.6 µM] | activity change, negative = cytotoxicity (CAOV3) 17.5% [at 11.6 µM] | activity change, negative = cytotoxicity (CASKI) 14.8% [at 11.6 µM] | activity change, negative = cytotoxicity (Es-2) 0.0336% [at 11.6 µM] | activity change, negative = cytotoxicity (HeLa) -1.23% [at 11.6 µM] | activity change, negative = cytotoxicity (Hek293T) -5.88% [at 11.6 µM] | activity change, negative = cytotoxicity (JEG-3) -1.04% [at 11.6 µM] | activity change, negative = cytotoxicity (OV90) -5.44% [at 11.6 µM] | activity change, negative = cytotoxicity (PA-1) -0.107% [at 11.6 µM] | activity change, negative = cytotoxicity (SKOV3) 24.6% [at 11.6 µM] | activity change, negative = cytotoxicity (Tov-21-G) 2.94% [at 11.6 µM] | activity change, negative = cytotoxicity (Tov112D) -1.29% [at 11.6 µM]

CC1=CC(=O)CC(C)(C)[C@H]1/C=C/C(CO)O[C@@H]1O[C@H](CO)[C@@H](O)[C@H](O)[C@H]1O (stereo partly specified)
inactive: Potency (C33A) | Potency (CAOV3) | Potency (CASKI) | Potency (Es-2) | Potency (HeLa) | Potency (Hek293T) | Potency (JEG-3) | Potency (OV90) | Potency (PA-1) | Potency (SKOV3) | Potency (Tov-21-G) | Potency (Tov112D)

COc1cc(C2Oc3c(OC)cc(CCCO)cc3C2CO)ccc1O[C@H]1O[C@H](C)[C@@H](O)[C@H](O)[C@@H]1O (stereo partly specified)
inactive: Potency (C33A) | Potency (CAOV3) | Potency (CASKI) | Potency (Es-2) | Potency (HeLa) | Potency (Hek293T) | Potency (JEG-3) | Potency (OV90) | Potency (PA-1) | Potency (SKOV3) | Potency (Tov-21-G) | Potency (Tov112D)

COC(=O)C12CCC(C)C(C)C1C1=CCC3C4(C)CCC(OC(C)=O)C(C)(C)C4CCC3(C)C1(C)CC2 (stereo unspecified)
inactive: Potency (C33A) | Potency (CAOV3) | Potency (CASKI) | Potency (Es-2) | Potency (HeLa) | Potency (Hek293T) | Potency (JEG-3) | Potency (OV90) | Potency (PA-1) | Potency (SKOV3) | Potency (Tov-21-G) | Potency (Tov112D)

COc1ccccc1NC(=O)OCC1CCN(C(=O)OC(C)(C)C)CC1
inactive: Potency (C33A) | Potency (CAOV3) | Potency (CASKI) | Potency (Es-2) | Potency (HeLa) | Potency (Hek293T) | Potency (JEG-3) | Potency (OV90) | Potency (PA-1) | Potency (SKOV3) | Potency (Tov-21-G) | Potency (Tov112D)

CC(=O)O[C@@H](CO[C@@H]1O[C@H](CO)[C@H](O)[C@H](O)[C@H]1O)[C@]1(C)C=C2CC[C@@H]3C(C)(C)[C@@H](O)CC[C@@]3(C)[C@@H]2CC1
inactive: Potency (C33A) | Potency (CAOV3) | Potency (CASKI) | Potency (Es-2) | Potency (HeLa) | Potency (Hek293T) | Potency (JEG-3) | Potency (OV90) | Potency (PA-1) | Potency (SKOV3) | Potency (Tov-21-G) | Potency (Tov112D)

COc1c2c(c(CO)c3c1C(=O)OC3)OC1(C)CCC3(O)C(C)(C)OC(=O)CCC3(C)C1C2 (stereo unspecified)
inactive: Potency (C33A) | Potency (CAOV3) | Potency (CASKI) | Potency (Es-2) | Potency (HeLa) | Potency (Hek293T) | Potency (JEG-3) | Potency (OV90) | Potency (PA-1) | Potency (SKOV3) | Potency (Tov-21-G) | Potency (Tov112D)

CC(C)CC1NC(=O)C2CC3(O)c4ccccc4NC3N2C1=O (stereo unspecified)
inactive: Potency (C33A) | Potency (CAOV3) | Potency (CASKI) | Potency (Es-2) | Potency (HeLa) | Potency (Hek293T) | Potency (JEG-3) | Potency (OV90) | Potency (PA-1) | Potency (SKOV3) | Potency (Tov-21-G) | Potency (Tov112D)

CC(C)S(=O)(=O)NC[C@H](C)c1ccc(NC(=O)c2cc(F)cc(F)c2)cc1
inactive: Potency (C33A) | Potency (CAOV3) | Potency (CASKI) | Potency (Es-2) | Potency (HeLa) | Potency (Hek293T) | Potency (JEG-3) | Potency (OV90) | Potency (PA-1) | Potency (SKOV3) | Potency (Tov-21-G) | Potency (Tov112D)

COc1ccc(CCO[C@@H]2O[C@H](CO[C@@H]3OC[C@H](O)[C@H](O)[C@H]3O)[C@@H](O)[C@H](O)[C@H]2O)cc1
inactive: Potency (C33A) | Potency (CAOV3) | Potency (CASKI) | Potency (Es-2) | Potency (HeLa) | Potency (Hek293T) | Potency (JEG-3) | Potency (OV90) | Potency (PA-1) | Potency (SKOV3) | Potency (Tov-21-G) | Potency (Tov112D)

C[C@@H]1O[C@@H](O[C@H]2[C@H](OC(=O)[C@]34CCC(C)(C)C[C@H]3C3=CCC5[C@@]6(C)C[C@H](O)[C@H](O[C@@H]7O[C@H](CO)[C@@H](O[C@H]8OC[C@](O)(CO)[C@H]8O)[C@H](O)[C@H]7O)[C@@](C)(CO)C6[C@H](O)C[C@@]5(C)[C@]3(C)C[C@H]4O)OC[C@H](O)[C@@H]2O)[C@H](O)[C@H](O)[C@H]1O[C@@H]1OC[C@@H](O)[C@H](O[C@@H]2OC[C@](O)(CO)[C@H]2O)[C@H]1O (stereo partly specified)
inactive: activity change, negative = cytotoxicity (C33A) -2.68% [at 6.55 µM] | activity change, negative = cytotoxicity (CAOV3) -10.4% [at 6.55 µM] | activity change, negative = cytotoxicity (CASKI) -0.0524% [at 6.55 µM] | activity change, negative = cytotoxicity (Es-2) 0.233% [at 6.55 µM] | activity change, negative = cytotoxicity (HeLa) -3.15% [at 6.55 µM] | activity change, negative = cytotoxicity (Hek293T) 2.67% [at 6.55 µM] | activity change, negative = cytotoxicity (JEG-3) 23.3% [at 6.55 µM] | activity change, negative = cytotoxicity (OV90) -28.7% [at 6.55 µM] | activity change, negative = cytotoxicity (PA-1) 18.7% [at 6.55 µM] | activity change, negative = cytotoxicity (SKOV3) 13.1% [at 6.55 µM] | activity change, negative = cytotoxicity (Tov-21-G) -9.27% [at 6.55 µM] | activity change, negative = cytotoxicity (Tov112D) -0.812% [at 6.55 µM]
